Data taken from the antibiotic and cytotoxicity screens of Wong et al. (2023).
Out of some 39,000 compounds screened, about 3,300 (8.5%) were called active. The full list was thinned out, with actives kept by preference.

These molecules were tested on HepG2 (assay: cytotoxicity call (relative viability < 0.9)). Settings: 10 µM.

Structure (SMILES)	cytotoxicity call
COc1ccc(NC(=O)N(C)C[C@@H]2Oc3ccc(NC(=O)Cn4cnnn4)cc3C(=O)N([C@@H](C)CO)C[C@@H]2C)cc1	inactive
CN(C)CCOc1c(Br)cc(/C=C/C(=O)NCCCOc2c(Br)cc(CCN(C)C)cc2Br)cc1Br	active
C[C@H]1CN([C@@H](C)CO)C(=O)c2c(c3ccccc3n2C)-c2ccccc2CO[C@@H]1CN(C)Cc1ccc(-c2ccccc2)cc1	inactive
COc1cc(C2c3cc4c(cc3C(OC3OC5COC(C)OC5C(O)C3O)C3COC(=O)C23)OCO4)cc(OC)c1O (stereo not given)	inactive
O=C(N[C@@H]1C=C[C@H](CC(=O)N2CCOCC2)O[C@@H]1CO)c1ccc2c(c1)OCO2	inactive
COCCCNC(=O)[C@@]1(Cc2ccccc2I)c2ccccc2C(=O)N(C2CCCCC2)[C@H]1c1ccc(CO)cc1	active
C[C@H]1CN([C@@H](C)CO)C(=O)Cc2cc(NC(=O)Cc3cn(C)c4ccccc34)ccc2O[C@H]1CN(C)Cc1ccc(C(F)(F)F)cc1	active
CC(=O)OC[C@H]1O[C@H](C/C=N/O[C@H](C)c2cn([C@@H]3COC[C@H]3O)nn2)C=C[C@@H]1OC(C)=O	inactive
Cc1cc(C(=O)Nc2cccc3c2O[C@H](CN(C)S(=O)(=O)c2c(C)noc2C)[C@H](C)CN([C@@H](C)CO)C3=O)n(C)n1	inactive
Cc1cc(C2CCCCC2)n(O)c(=O)c1.NCCO	active
C[C@@H]1CN([C@H](C)CO)C(=O)c2cccc(NC(=O)Nc3ccc(C(F)(F)F)cc3)c2O[C@H]1CN(C)Cc1ccc(C(F)(F)F)cc1	active
C[C@@H]1CN([C@@H](C)CO)C(=O)c2cccc(NC(=O)Nc3ccc(C(F)(F)F)cc3)c2O[C@@H]1CN(C)Cc1ccc(C(F)(F)F)cc1	inactive
CC(C)NC(=O)Nc1ccc2c(c1)C(=O)N([C@@H](C)CO)C[C@@H](C)[C@H](CN(C)Cc1ccc(C(F)(F)F)cc1)OCCCC[C@@H](C)O2	inactive
COc1ccc2[nH]c(=O)[nH]c(=O)c2c1	active
COc1ccc(C#Cc2cnc3c(c2)C(=O)N([C@H](C)CO)C[C@@H](C)[C@@H](CN(C)C(=O)CN(C)C)O3)cc1	inactive
CC(C)CC#Cc1ccc2c(c1)O[C@H](CN(C)S(=O)(=O)c1cccc(F)c1)[C@H](C)CN([C@@H](C)CO)S2(=O)=O	active
CCC=CCC=CCC=CCC=CCC=CCCCC(=O)OCC [OMEGA-3-ACID ESTERS (EPA shown) ]	inactive
O=C(C[C@@H]1CC[C@@H](NC(=O)CN2CCOCC2)[C@H](CO)O1)NCc1cccc(F)c1	inactive
COC1=C(OC)C(=O)C(CCCCCCCCCC[P+](c2ccccc2)(c2ccccc2)c2ccccc2)=C(C)C1=O	active
C[C@@H]1CN([C@@H](C)CO)C(=O)c2cccc(NC(=O)Nc3ccccc3)c2O[C@H]1CN(C)Cc1ccc(C(=O)Nc2ccccc2N)cc1	inactive
Cc1ccc(S[C@]2(C(=O)NC(C)C)CC(=O)N(Cc3ccccc3Cl)[C@@H]2c2ccc(CO)cc2I)cc1	inactive
CCCNC(=O)Nc1ccc2c(c1)C(=O)N(C)C[C@@H](OC)[C@@H](C)CN(C(=O)C1CCOCC1)[C@H](C)CO2	inactive

Structure (SMILES)	cytotoxicity call
Cc1noc(C)c1S(=O)(=O)Nc1ccc2c(c1)C(=O)N([C@H](C)CO)C[C@@H](C)[C@@H](CN(C)Cc1ccc(C(F)(F)F)cc1)OCCCC[C@@H](C)O2	inactive
COc1ccc(NC(=O)Nc2ccc3c(c2)C(=O)N([C@@H](C)CO)C[C@@H](C)[C@H](CN(C)C(=O)Nc2cccc4ccccc24)O3)cc1	inactive
CC(C)NC(=O)N(C)C[C@@H]1Oc2ccc(NC(=O)NC3CCCCC3)cc2C(=O)N([C@H](C)CO)C[C@H]1C	inactive
C[C@@H]1CN([C@@H](C)CO)C(=O)c2cc(Br)cnc2O[C@@H]1CN(C)C(=O)CN1CCOCC1	inactive
CCc1nc2ccccc2nc1CC	inactive
Cc1ccc(S(=O)(=O)N(C)C[C@H]2OCCCC[C@H](C)Oc3ccc(NC(=O)c4ccccc4)cc3C(=O)N([C@@H](C)CO)C[C@H]2C)cc1	inactive
CC(C)CC(=O)N[C@H](C(=O)N[C@H](C(=O)N[C@@H](CC(C)C)[C@@H](O)CC(=O)N[C@@H](C)C(=O)N[C@@H](CC(C)C)[C@@H](O)CC(=O)O)C(C)C)C(C)C	inactive
C[C@H]1CN([C@@H](C)CO)C(=O)c2cc(-c3cncnc3)cnc2O[C@H]1CN(C)C(=O)CN1CCOCC1	inactive
Cc1ccc(S(=O)(=O)N(C)C[C@@H]2Oc3c(NS(C)(=O)=O)cccc3C(=O)N([C@@H](C)CO)C[C@H]2C)cc1	inactive
COc1ccc(NC(=O)Nc2ccc3c(c2)C(=O)N([C@H](C)CO)C[C@H](C)[C@H](CN(C)Cc2ccc(C(F)(F)F)cc2)O3)cc1	inactive
CO[C@H](CN(C)S(=O)(=O)c1cn(C)cn1)[C@@H](C)CN(C(=O)Nc1ccc(C(F)(F)F)cc1)[C@@H](C)CO	inactive
C[C@@H]1CCCCO[C@H](CN(C)S(=O)(=O)c2ccc(Cl)cc2)[C@@H](C)CN([C@H](C)CO)C(=O)c2cc(NC(=O)NC3CCCCC3)ccc2O1	inactive
C[C@@H]1CN([C@@H](C)CO)C(=O)c2cc(C#CCN(C)C)cnc2O[C@@H]1CN(C)C(=O)CN1CCOCC1	inactive
Cc1ccc2nc(CN)cn2c1	inactive
C[C@H]1CN([C@@H](C)CO)C(=O)Cc2cc(NC(=O)CCCN(C)C)ccc2O[C@@H]1CN(C)C(=O)NC1CCCCC1	inactive
C[C@@H]1CCCCO[C@@H](CN(C)Cc2ccncc2)[C@H](C)CN([C@H](C)CO)C(=O)c2cc(NC(=O)C3CCCCC3)ccc2O1	inactive
O=C1CCc2ccc(OCCCCN3CCN(c4cccc(Cl)c4Cl)CC3)cc2N1	active
C[C@@H]1CN([C@H](C)CO)C(=O)c2cc(NC(=O)NC3CCCCC3)ccc2O[C@@H]1CN(C)Cc1ccc(Oc2ccccc2)cc1	active
O=C1O[C@H](c2ccccc2)[C@H](c2ccccc2)N2[C@H]1[C@@H](C(=O)Nc1nc3ccccc3s1)[C@]1(C(=O)Nc3ccc(C#CCCO)cc31)[C@H]2c1ccc(OCCO)cc1	inactive
C[C@@H]1CCCCO[C@@H](CN(C)Cc2ccc(Cl)c(Cl)c2)[C@H](C)CN([C@H](C)CO)C(=O)c2cc(NC(=O)NC3CCCCC3)ccc2O1	inactive
COc1ccc(S(=O)(=O)N(C)C[C@@H]2Oc3ccc(NC(=O)C4CC4)cc3C(=O)N([C@@H](C)CO)C[C@@H]2C)cc1	inactive
Cc1ccc(S(=O)(=O)Nc2ccc3c(c2)CC(=O)N([C@H](C)CO)C[C@@H](C)[C@@H](CN(C)Cc2ccc(C(F)(F)F)cc2)O3)cc1	active

Structure (SMILES)	cytotoxicity call
O=C(C[C@H]1CC[C@@H]2[C@H](COC[C@H](O)CN2S(=O)(=O)c2ccccc2Cl)O1)NCc1ccccc1Cl	inactive
C[C@H](CO)N1C[C@H](C)[C@H](CN(C)C(=O)Nc2ccc(C(F)(F)F)cc2)OCCCC[C@H](C)Oc2ccc(NS(=O)(=O)c3ccc(Cl)cc3)cc2C1=O	active
Cc1noc(C)c1S(=O)(=O)N(C)C[C@H]1Oc2ccc(NS(C)(=O)=O)cc2CC(=O)N([C@@H](C)CO)C[C@@H]1C	inactive
CC(C)NC(=O)Nc1ccc2c(c1)C(=O)N([C@@H](C)CO)C[C@H](C)[C@@H](CN(C)S(=O)(=O)c1cccs1)O2	inactive
O=C(C[C@@H]1C[C@@H]2c3cc(NC(=O)Cc4ccncc4)ccc3O[C@@H]2[C@H](CO)O1)NCc1cccc(F)c1	inactive
C[C@H](CO)N1C[C@H](C)[C@H](CN(C)S(=O)(=O)c2cn(C)cn2)Oc2c(NS(=O)(=O)c3cn(C)cn3)cccc2C1=O	inactive
CCCC(=O)Nc1ccc(-c2nc3cc(C(C)C)ccc3o2)cc1	inactive
C[C@@H]1CN([C@H](C)CO)C(=O)c2cc(NS(=O)(=O)c3ccc(F)cc3)ccc2O[C@@H](C)CCCCO[C@@H]1CN(C)C(=O)Cc1ccccc1	inactive
CC(C)CC#Cc1ccc2c(c1)O[C@@H](CN(C)C(=O)c1ccncc1)[C@H](C)CN([C@@H](C)CO)S2(=O)=O	inactive
C[C@@H]1CN([C@@H](C)CO)C(=O)Cc2cc(NC(=O)Nc3cccc4ccccc34)ccc2O[C@H]1CN(C)Cc1ccccc1	inactive
CCOC(=O)/C=C/C(=O)N1CCC=CC1=O	active
C[C@H]1CN([C@@H](C)CO)C(=O)Cc2cc(NS(=O)(=O)c3ccc(F)cc3)ccc2O[C@@H]1CN(C)S(=O)(=O)c1ccccc1	inactive
COc1ccc(NC(=O)Nc2ccc3c(c2)[C@H]2C[C@H](CC(=O)N4CCN(C)CC4)O[C@@H](CO)[C@H]2O3)cc1	inactive
COc1ccc(S(=O)(=O)Nc2ccc3c(c2)C(=O)N([C@@H](C)CO)C[C@@H](C)[C@H](CN(C)C(=O)c2ccccc2)OCCCC[C@@H](C)O3)cc1	inactive
COc1c(C)c2c(c(O)c1CC=C(C)CCC(=O)OCCN1CCOCC1)C(=O)OC2	inactive
C[C@@H]1CCCCO[C@H](CN(C)C(=O)Nc2cccc3ccccc23)[C@@H](C)CN([C@@H](C)CO)C(=O)c2cc(NC(=O)CCCN(C)C)ccc2O1	inactive
Clc1ccc2nc(Cl)cc(-c3ccccc3)c2c1	inactive
CC[C@@H](C)SSc1ncc[nH]1	inactive
C[C@H](CO)N1C[C@H](C)[C@@H](CN(C)S(C)(=O)=O)Oc2ccc(NC(=O)NC3CCCCC3)cc2CC1=O	inactive
C[C@@H]1CN([C@H](C)CO)C(=O)c2cc(NC(=O)Nc3cccc4ccccc34)ccc2O[C@@H]1CN(C)Cc1ccc(C(=O)Nc2ccccc2N)cc1	active
C[C@H](CO)N1C[C@H](C)[C@@H](CN(C)Cc2ccc(Cl)c(Cl)c2)Oc2ccc(NC(=O)Cc3cn(C)c4ccccc34)cc2CC1=O	inactive
COc1ccc(-c2nc(-c3ccc(C)cc3C)cs2)cc1	inactive
